Measured values published in PubChem BioAssay (NCATS).
Inconclusive results are not listed. Active and inactive are the calls of the source. The call rests on the fitted dose curve; in most records, active means well fitted curve in the direction sought with a large enough effect; inconclusive means small, poorly fitted or top-dose-only effect, or another doubt; inactive means no such curve, though single readings can be large; an effect the other way counts as inactive or inconclusive.

Tests used:
NIH3T3 = assay: qHTS assay to identify novel small-molecules to repurpose for Merkel cell carcinoma treatment (AID 1296009); details: MCC and control cell lines, CellTiter-Glo viability, 72 h; at 44.8 µM (top of the series) unless noted; further: nearly all actives have a fitted effect of over 60% in size
Procedure, shortened: (§1)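 Cells were incubated with compound for 72 hr at 37 degree celsius before CellTiter-Glo addition. Luminescence was normalized with no-cell wells as full cytotoxicity and DMSO as baseline.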

UISO = assay: as above; details: MCC and control cell lines, CellTiter-Glo viability, 72 h; series mostly up to 46 µM
Procedure, shortened: as §1

C33A = assay: Primary qHTS to identify gynecologic anti-cancer compounds using libraries of approved drugs and bioactive compounds (AID 1345084); details: Gynecologic cancer cell panel viability, ATPlite luminescence, 48 h; series mostly up to 57.5 µM; further: nearly all actives have a fitted effect of over 55% in size
Procedure, shortened: (§2)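 ATP-based viability (ATPlite), 1,000 cells/well, 16 h pre-incubation, 48 h compound at 37 C, 5% CO2, 15 min RT before read.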

CAOV3 = assay: as above; details: Gynecologic cancer cell panel viability, ATPlite luminescence, 48 h; series mostly up to 57.5 µM
Procedure, shortened: as §2

CASKI = assay: as above; details: Gynecologic cancer cell panel viability, ATPlite luminescence, 48 h; series mostly up to 57.5 µM
Procedure, shortened: as §2

Es-2 = assay: as above; details: Gynecologic cancer cell panel viability, ATPlite luminescence, 48 h; series mostly up to 57.5 µM
Procedure, shortened: as §2

HeLa = assay: as above; details: Gynecologic cancer cell panel viability, ATPlite luminescence, 48 h; series mostly up to 57.5 µM
Procedure, shortened: as §2

Hek293T = assay: as above; details: Gynecologic cancer cell panel viability, ATPlite luminescence, 48 h, control line for the selectivity index; series mostly up to 57.5 µM
Procedure, shortened: as §2

JEG-3 = assay: as above; details: Gynecologic cancer cell panel viability, ATPlite luminescence, 48 h; series mostly up to 57.5 µM
Procedure, shortened: as §2

OV90 = assay: as above; details: Gynecologic cancer cell panel viability, ATPlite luminescence, 48 h; series mostly up to 57.5 µM
Procedure, shortened: as §2

PA-1 = assay: as above; details: Gynecologic cancer cell panel viability, ATPlite luminescence, 48 h; series mostly up to 57.5 µM
Procedure, shortened: as §2

SKOV3 = assay: as above; details: Gynecologic cancer cell panel viability, ATPlite luminescence, 48 h; series mostly up to 57.5 µM
Procedure, shortened: as §2

Tov-21-G = assay: as above; details: Gynecologic cancer cell panel viability, ATPlite luminescence, 48 h; series mostly up to 57.5 µM
Procedure, shortened: as §2

Tov112D = assay: as above; details: Gynecologic cancer cell panel viability, ATPlite luminescence, 48 h; series mostly up to 57.5 µM
Procedure, shortened: as §2

[1] = Drug repurposing screens with cells derived from glioblastoma tumor samples (AID 1345199); details: GBM patient neurospheres viability, ATP luminescence, 48 h; further: nearly all actives have a fitted effect of over 40% in size
Procedure, shortened: (§3)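 Four patient lines of CD133+ GBM neurospheres were screened at several concentrations; hits were retested in those lines plus three slower-growing GBM lines, using 48-hour treatment and ATP-based viability.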

astro = assay: as above; details: viability, ATP luminescence, 48 h; series mostly up to 45.9 µM
Procedure, shortened: as §3

WaGa = assay: qHTS assay to identify novel small-molecules to repurpose for Merkel cell carcinoma treatment (AID 1296009); details: MCC and control cell lines, CellTiter-Glo viability, 72 h; series mostly up to 46 µM; further: nearly all actives have a fitted effect of over 60% in size
Procedure, shortened: as §1

[2] = at 45.9 µM (top of the series), tumour line B
[3] = at 45.9 µM (top of the series), tumour line D
[4] = at 46 µM (top of the series), tumour line A
[5] = at 46.1 µM (top of the series), tumour line C
On the % scale 0 is the no-effect control and ±100 the full control effect; potency means the concentration at half of the fitted maximal effect.

CC(C)[N+](C)(CCOC(=O)C1c2ccccc2Oc2ccccc21)C(C)C
inactive: outcome (NIH3T3) | Potency (UISO) | Potency (C33A) | Potency (CAOV3) | Potency (CASKI) | Potency (Es-2) | Potency (HeLa) | Potency (Hek293T) | Potency (JEG-3) | Potency (OV90) | Potency (PA-1) | Potency (SKOV3) | Potency (Tov-21-G) | Potency (Tov112D) | activity, negative = cell killing [1, 2] -4.27% | activity, negative = cell killing [1, 3] -14.8% | activity, negative = cell killing [1, 4] -16.6% | activity, negative = cell killing [1, 5] -11.5%

COCC(=O)O[C@]1(CCN(C)CCCc2nc3ccccc3[nH]2)CCc2cc(F)ccc2[C@@H]1C(C)C
active: Potency (OV90) 22.4 µM | Potency (astro) 10 µM
inactive: Potency (Es-2) | Potency (Hek293T) | Potency (PA-1) | Potency (Tov-21-G) | Potency (Tov112D)

COC(=O)C1=C(C)NC(C)=C(C(=O)OCCN(C)Cc2ccccc2)C1c1cccc([N+](=O)[O-])c1 (stereo not drawn)
active: Potency (UISO) 23.7 µM | Potency ([1]; tumour line A) 8.91 µM | Potency ([1]; tumour line D) 14.1 µM
inactive: Potency (C33A) | Potency (CASKI) | Potency (Es-2) | Potency (JEG-3) | Potency (Tov-21-G) | activity, negative = cell killing [1, 5] 14.5%

CCNC(=O)N1CCN(CCCC(c2ccc(F)cc2)c2ccc(F)cc2)CC1
inactive: Potency (C33A) | Potency (CAOV3) | Potency (CASKI) | Potency (Es-2) | Potency (HeLa) | Potency (JEG-3) | Potency (PA-1) | Potency (Tov-21-G) | Potency (Tov112D) | Potency (astro)

COCCCC/C(=N\OCCN)c1ccc(C(F)(F)F)cc1
inactive: Potency (Hek293T) | Potency (JEG-3) | Potency (PA-1) | Potency (Tov-21-G) | Potency (Tov112D)

C[C@]12CC[C@@H]3c4ccc(O)cc4C[C@@H](CCCCCCCCCS(=O)CCCC(F)(F)C(F)(F)F)[C@H]3[C@@H]1CC[C@@H]2O (stereo partly drawn)
inactive: Potency (WaGa) | Potency (C33A) | Potency (CAOV3) | Potency (CASKI) | Potency (Es-2) | Potency (HeLa) | Potency (Hek293T) | Potency (JEG-3) | Potency (OV90) | Potency (PA-1) | Potency (SKOV3) | Potency (Tov-21-G) | Potency (Tov112D) | activity, negative = cell killing [1, 2] 11.9% | activity, negative = cell killing [1, 3] -8.98% | activity, negative = cell killing [1, 5] 16.6%
active: Potency ([1]; tumour line A) 4.47 µM

CCCC(C(=O)OCCN(CC)CC)(c1ccccc1)c1ccccc1
inactive: Potency (CASKI) | Potency (JEG-3)
active: Potency (UISO) 26.6 µM | Potency (OV90) 12.6 µM

COc1cc(C(=O)OCCCN2CCCN(CCCOC(=O)c3cc(OC)c(OC)c(OC)c3)CC2)cc(OC)c1OC
inactive: Potency (UISO) | Potency (C33A) | Potency (Hek293T) | Potency (JEG-3) | Potency (PA-1) | Potency (SKOV3) | Potency (Tov112D) | activity, negative = cell killing [1, 5] -7.95%
active: Potency ([1]; tumour line A) 3.98 µM | Potency ([1]; tumour line D) 22.4 µM

Fc1ccc(C(c2ccc(F)cc2)N2CCN(C/C=C/c3ccccc3)CC2)cc1
inactive: Potency (UISO) | Potency (Es-2) | Potency (HeLa) | Potency (Hek293T) | Potency (JEG-3) | Potency (PA-1) | Potency (SKOV3) | Potency (Tov-21-G) | Potency (Tov112D)

CN(C)CCCN1c2ccccc2Sc2ccccc21
active: Potency ([1]; tumour line A) 12.6 µM | Potency ([1]; tumour line D) 10 µM
inactive: Potency (C33A) | Potency (CAOV3) | Potency (CASKI) | Potency (Es-2) | Potency (HeLa) | Potency (Hek293T) | Potency (JEG-3) | Potency (PA-1) | Potency (SKOV3) | Potency (Tov-21-G) | Potency (Tov112D) | activity, negative = cell killing ([1]; at 20 µM (top of the series), tumour line C) -19.7%

CO[C@@]1(NC(=O)CSCC#N)C(=O)N2C(C(=O)O)=C(CSc3nnnn3C)CS[C@@H]21
inactive: Potency (UISO) | Potency (C33A) | Potency (CAOV3) | Potency (CASKI) | Potency (Es-2) | Potency (Hek293T) | Potency (JEG-3) | Potency (OV90) | Potency (PA-1) | Potency (SKOV3) | Potency (Tov-21-G) | Potency (Tov112D) | activity, negative = cell killing [1, 2] -13.1% | activity, negative = cell killing [1, 3] -14.3% | activity, negative = cell killing [1, 4] -28.8% | Potency (astro)

OCCN1CCN(CC/C=C2/c3ccccc3Sc3ccc(C(F)(F)F)cc32)CC1
inactive: Potency (C33A) | Potency (CASKI) | Potency (HeLa) | Potency (JEG-3) | Potency (Tov-21-G) | Potency (Tov112D) | activity, negative = cell killing [1, 5] -15%
active: Potency (OV90) 10 µM | Potency ([1]; tumour line A) 2 µM
